Bioassay records as filed in PubChem BioAssay.
An excerpt weighted towards active compounds, which were near 1.6% of everything screened.
p53ts 32C kill = qHTS Screen for Compounds that Selectively Target Cancer Cells with p53 Mutations: Cytotoxicity of p53ts Cells at the Permissive Temperature | Potency, µM (titrated, usually from 46.1 µM), for inactives: at the top dose activity change, negative = cytotoxicity, hits mostly cytotoxic | H1299-p53A138V at 32C, ATP luminescence viability, 24 h | AID 924, 2007 | 0.93% of 130,000 active;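 note: 0% = DMSO and -100% = full killing by reference compound; nearly all actives have a fitted effect of over 55% in size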
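Cells: H1299 p53ts (A138V), 600/well, pre-incubated 16–30 h at 37C. Cpd up to 46 uM, 24 h, 32C. Readout: ATPlite luminescence, 20 min RT. Normalization: DMSO vs tamoxifen 100 uM. AC50 by Hill equation.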
Peg3 imprint = qHTS Assay for Compounds that Induce Erasure of Genomic Imprints. 0.02% of 110,000 active. AID 1948, 2009. Potency, µM (highest dose often 60.7 µM), for inactives: top-dose activity change, positive = activation, actives largely listed as activators. mouse ES Peg3-LacZ reporter, beta-gal luminescence, 40 h
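Each well holds 300 Peg3LacZ-Neo (maternal) female ES cells incubated 40 h at 37C, 5% CO2. LacZ is measured by BetaGlo luminescence, with AC50 and maximum efficacy derived from dose-response curves.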
p53ts 39C tox = qHTS Screen for Compounds that Selectively Target Cancer Cells with p53 Mutations: Cytotoxicity of p53ts Cells at the Nonpermissive Temperature. Potency, µM (titrated, usually from 46.1 µM), without a hit: at the highest dose activity change, negative = cell killing, most hits filed as cytotoxic. AID 902, 2007. 1.5% of 130,000 active. H1299-p53A138V viability at 39C, ATP luminescence, 24 h; note: % is set by controls: 0 for no effect and ±100 for the full control effect; nearly all actives have a fitted effect of over 55% in size
Starred values were filed as active, the others as inactive; ? = inconclusive; . = no result shown; [ ] = remark or other dose. Calls come from the whole dose curve; as a rule, active = well fitted curve in the direction sought with a large enough effect; inconclusive = small, poorly fitted or top-dose-only effect, or another doubt; inactive = no such curve, though single readings can be large; an effect the other way counts as inactive or inconclusive. Potency is the fitted concentration of half-maximal effect.

SMILES | p53ts 32C kill | Peg3 imprint | p53ts 39C tox
COc1cccc(NC(=O)CCc2nnc3n(CC(C)C)c(=O)c4ccccc4n23)c1 | -2% | -8%[10.9 µM] | -13%
O=C(CN1N=C(c2ccc(Cl)cc2)CCC1=O)NCc1ccc(F)cc1 | -5% | -5%[10.9 µM] | -30%
COC(=O)C/C=C\[C@@H](C)[C@@H](/C=N\O[C@@H](C)c1cn([C@H]2COC[C@H]2O)nn1)OC | 9%[9.22 µM] | . | -2%[9.22 µM]
Cc1ccc(/C=c2/sc3n(c2=O)CCCN=3)o1 | -23% | . | -19%
COc1cccc(C2CC(=O)Nc3c2c(=O)nc2c(C)cccn32)c1 (configuration not stated) | -5% | -15%[10.9 µM] | -5%
O=C(Nc1noc2ccccc12)c1ccc(F)cc1 | 10µM* | -31%[10.9 µM] | ?
CCCCN(C)S(=O)(=O)c1ccc(C(=O)Nc2sc3c(c2C(=O)OCC)CCN(C(C)C)C3)cc1 | 6% | -21%[10.9 µM] | -27%
Cn1cnc([N+](=O)[O-])c1Sc1nc(N)nc2c1ncn2[C@H]1C[C@H](O)[C@@H](CO)O1 | -26%[9.22 µM] | 3%[10.9 µM] | -23%[9.22 µM]
Cc1cccc(NC(=O)c2ccc3oc(=O)c(S(=O)(=O)c4ccc(F)cc4)cc3c2)c1C | -7% | -2%[10.9 µM] | ?
CCOC(=O)c1ccc(OCC(=O)c2ccc(O)cc2O)cc1 | 13µM* | -58% | 13µM*
CC(C)(C)C(=O)Nc1ccc(-c2nc3ccc(NC(=O)C(C)(C)C)cc3[nH]2)cc1 | 7.9µM* | -13%[10.9 µM] | ?
COc1cc(Cl)c(C)cc1NC(=O)Cn1ncc2c([nH]c3ccccc32)c1=O | -3% | . | .
Cc1cccc(NC(=O)C2CCCN(S(=O)(=O)c3c(C)n[nH]c3C)C2)c1 (configuration not stated) | 9% | -2%[10.9 µM] | ?
CCCOc1ccccc1C(=O)N1CCCCC1CCN1CCCCC1 (configuration not stated) | -3% | -10%[10.9 µM] | 22µM*
COc1ccc(-n2ccn(CC(=O)NCc3ccc(C)cc3)c(=O)c2=O)cc1OC | 9% | -11%[10.9 µM] | -19%
CCC(Cc1ccccc1)NC(=O)Cn1ncc2c3ccccc3n(Cc3ccc(F)cc3)c2c1=O (configuration not stated) | ? | -12%[10.9 µM] | 10µM*
CC(=O)c1cccc(NC(=O)c2cnn3ccccc23)c1 | ? | -80% | ?
CC(C)(C)c1ccc(S(=O)(=O)/C=C\C#N)cc1 | 16µM* | -53% | 20µM*
CN(C(=O)c1cccc(Nc2ccc(-c3ccc4c(c3)OCCO4)nn2)c1)C1CCCCC1 | 13µM* | . | 11µM*
Cc1ccc2nc(-c3ccc(NC(=O)c4ccc(N)cc4)c(S(=O)(=O)O)c3)sc2c1 | -9%[9.22 µM] | -4%[10.9 µM] | -24%[9.22 µM]
O=C(Cn1c(=O)n(-c2ccc(Cl)cc2)c(=O)c2oc3ccccc3c21)Nc1ccccc1 | -1% | -12%[10.9 µM] | -9%
COc1ccccc1N1CCN(CCCCNS(=O)(=O)c2cccc3c(N(C)C)cccc23)CC1 | ? | -17% | ?
Cc1ccc(C)c(CN2C(=O)C(=O)c3ccccc32)c1 | 15% | -22%[10.9 µM] | -22%
CNC(=O)c1ccc(NC(=O)c2nsc3ccccc23)cc1 | 7.9µM* | -70%[10.9 µM] | 7.9µM*
CCOC(=O)Nc1nnc(-c2ccccc2OC)s1 | -11% | 0% | -8%
SMILES | p53ts 32C kill | Peg3 imprint | p53ts 39C tox
Cc1cccc(C(=O)Nc2ccc(C(=O)OCc3cc(=O)n4nc(CC(C)C)sc4n3)cc2)c1 | -8% | -8%[10.9 µM] | 4%
Cc1ccc(C)c(CN2C(=O)N(c3cc(Cl)ccc3C)S(=O)(=O)c3ccccc32)c1 | -1% | -14%[10.9 µM] | -11%
COc1ccc(-n2nc(C(=O)N3CCN(c4ccccc4OC)CC3)c3c4ccccc4n(C)c3c2=O)cc1Cl | 13% | 4%[10.9 µM] | 6%
CCCN(CCC)c1nc(NC2CCN(C(=O)OCC)CC2)nc(OC)n1 | 48% | -25% | 20µM*
Cc1ccc(NC2=CC(=O)C(=O)c3ccccc32)cc1 | ? | . | 3.2µM*
Cn1c(CCNC(=O)c2ccco2)nc2cc(NC(=O)COc3ccc(Cl)cc3)ccc21 | 3% | -10%[10.9 µM] | -7%
Cc1ccc(-c2cc(=O)c3ccccc3[nH]2)cc1 | . | -27%[97.3 µM] | .
COc1ccc(/C=N/Nc2nncc3ccccc23)cc1 | . | . | 3.2µM*
Cc1ccc2nc(-c3ccccc3)cn2c1 | 0.5µM* | -93% | 0.63µM*
CC(C)CO/N=C1/C[C@@H](O)[C@@H](O)[C@@H]2[C@@H]3C(=O)N(C(C)(C)C)C(=O)[C@H]3CC[C@@H]12 | 11%[9.22 µM] | . | 11%[9.22 µM]
CC12C=C(/C=C/C=C/c3ccco3)C(C)(C1)C(/C=C/c1ccco1)CC2=O (configuration not stated) | 1%[9.22 µM] | . | 10%[9.22 µM]
CC(=O)c1nc2ccccc2n1S(=O)(=O)c1ccc(Cl)cc1 | 6% | -20% | 6%
CCCOc1ccc(C2c3c(-c4ccccc4O)n[nH]c3C(=O)N2CCc2ccccc2)cc1OCC (configuration not stated) | ? | -6%[10.9 µM] | ?
Cc1cc(OCCCn2c(CCNC(=O)C3CCCCC3)nc3ccccc32)ccc1Cl | ? | -14%[10.9 µM] | 13µM*
CC(=O)Nc1ccc2nc(SCCOc3ccccc3Cl)sc2c1 | -10% | -7%[10.9 µM] | -17%
CCOc1ccc(-c2nc(SCC(=O)Nc3ccc4c(c3)OCCO4)c(-c3ccc(F)cc3)[nH]2)cc1 | -29% | -12%[10.9 µM] | 16µM*
CCOC(=O)C1(Nc2nccs2)Sc2ccccc2NC1=O (configuration not stated) | 16% | -19% | -8%
CCCCNC(=O)CSc1nc2ccccc2nc1Cc1ccc(C)cc1 | -1% | -4%[10.9 µM] | -12%
COc1ccccc1C(=O)OCc1cc(=O)n2c(C)csc2n1 | ? | -24%[10.9 µM] | 0.13µM*
CC(C)=CCC/C(C)=C/CO/N=C1/[C@H]2O[C@@H]2[C@@H](O)[C@H]2[C@H]1CCn1c(=O)n(C)c(=O)n12 | 7%[9.22 µM] | . | 2%[9.22 µM]
C[N+](C)(N)CCC[N+](C)(C)N | 6%[9.22 µM] | -16%[10.9 µM] | -2%[9.22 µM]
O=C(NCCc1nc2ccccc2n1CCCOc1ccc(Cl)cc1)C1CCCCC1 | ? | -5%[10.9 µM] | 16µM*
CCC(Cn1nnc2ccccc2c1=O)NC(=O)Nc1cc(Cl)ccc1OC (configuration not stated) | 0% | 6%[10.9 µM] | -14%
CCOc1ccc(CCNC(=O)Cn2c(-c3cccs3)cc3cc(F)ccc32)cc1OCC | -17% | -10%[10.9 µM] | 7.9µM*
CCOC(=O)c1ccccc1NC(=O)CSc1nc2ccccc2o1 | -4% | -70% | -17%
SMILES | p53ts 32C kill | Peg3 imprint | p53ts 39C tox
COC(=O)C1=C(C)N(Cc2ccccc2)[C@]23O[C@](C(=O)OC)(C(=O)N2C1c1ccccc1)C1C(=O)N(C)C(=O)C13 (some centres not stated) | -1%[9.22 µM] | . | -8%[9.22 µM]
CCOc1ccccc1NC(=O)COc1cccc2c(=O)n(CCOC)ccc12 | 1% | -6%[10.9 µM] | -9%
Cc1ccc(S(=O)(=O)Nc2cccc(-c3ccc(N4CCCCC4)nn3)c2)s1 | 13µM* | -11%[10.9 µM] | 1µM*
Oc1c(C(Nc2ccccn2)c2ccccn2)ccc2cccnc12 (configuration not stated) | -5% | -23% | 4µM*
CCOc1cccc(CC(=O)Nc2ccc3nc(N4CCCCC4)cc(C)c3c2)c1OCC | 7% | -8%[10.9 µM] | 49%
COC(=O)c1ccc(-n2c(C)cc(/C=N/n3cnnc3)c2C)cc1 | 1% | 9% | -2%
O=C(Nc1cc2c(cc1C(=O)c1ccccc1Br)OCCO2)c1ccccc1 | 4% | -10%[10.9 µM] | 2%
CCCOc1ccc(C(=O)Nc2cccc(NC(=O)c3ccc(Cl)cc3Cl)c2)cc1 | ? | -13%[10.9 µM] | 7.9µM*
COC(=O)c1ccc(C2C=C(c3ccc(Cl)cc3)Nc3nc4ccccc4n32)cc1 (configuration not stated) | 8.9µM* | -20%[10.9 µM] | 11µM*
O=c1cc(-c2cccc(O)c2O)oc2ccccc12 | ? | -62% | 10µM*
